Test [1] is described as follows: qHTS profiling for inhibitors of Plasmodium falciparum proliferation (AID 504749).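 On activity, negative = inhibition: 0% = DMSO vehicle and full inhibition = artemisinin control.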 On all read-outs here: nearly all actives have a fitted effect of over 60% in size. The note with it: P. falciparum in erythrocytes, SYBR Green DNA, 72 h; for activity, negative = inhibition: at 28.7 µM (top of the series). In short, it runs like this: (§1)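 P. falciparum-infected erythrocytes (0.3% parasitemia, 2.5% hematocrit final) were exposed to compounds for 72 h at 37 C in 5% CO2, then lysed with SYBR Green buffer overnight at room temperature; parasite DNA fluorescence was normalized to artemisinin and DMSO controls.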
Background: qHTS replaces the single test concentration by a dilution series.

For test [2], the system named is 3D7. Described as above. The conditions noted are these: P. falciparum in erythrocytes, SYBR Green DNA, 72 h; series mostly up to 28.7 µM. In a few lines:
as §1

In test [3] the test system is 7G8. Described as above. The conditions noted are these: P. falciparum in erythrocytes, SYBR Green DNA, 72 h; series mostly up to 28.7 µM. In short, it runs like this: as §1
Test [4] deals with AA1029. The description is as above. The note with it: P. falciparum in erythrocytes, SYBR Green DNA, 72 h; series mostly up to 28.7 µM. In short, it runs like this:
as §1

The test system of test [5] is AS120. The description is as above. The conditions noted are these: P. falciparum in erythrocytes, SYBR Green DNA, 72 h; series mostly up to 28.7 µM. In short, it runs like this: as §1
In test [6] the test system is ATS189. Described as above. The note with it: P. falciparum in erythrocytes, SYBR Green DNA, 72 h; series mostly up to 28.7 µM. In short, it runs like this: as §1
Test [7] relates to ATS95. The test is described as above. The note with it: P. falciparum in erythrocytes, SYBR Green DNA, 72 h; series mostly up to 28.7 µM. In a few lines: as §1
Test [8] has as its system C2A. Described as above. The conditions noted are these: P. falciparum in erythrocytes, SYBR Green DNA, 72 h; series mostly up to 28.7 µM. In short, it runs like this: as §1
Test [9] has as its system CP185. The test is described as above. The note with it: P. falciparum in erythrocytes, SYBR Green DNA, 72 h; series mostly up to 28.7 µM. In a few lines:
as §1

The subject of test [10] is CP191. Described as above. The conditions noted are these: P. falciparum in erythrocytes, SYBR Green DNA, 72 h; series mostly up to 28.7 µM. In a few lines: as §1
For test [11], the system named is CP192. The test is described as above. The note with it: P. falciparum in erythrocytes, SYBR Green DNA, 72 h; series mostly up to 28.7 µM. In short, it runs like this:
as §1

Test [12] deals with CP194. The test is described as above. The note with it: P. falciparum in erythrocytes, SYBR Green DNA, 72 h; series mostly up to 28.7 µM. In a few lines:
as §1

Test [13] relates to CP201. Described as above. The note with it: P. falciparum in erythrocytes, SYBR Green DNA, 72 h; series mostly up to 28.7 µM. In a few lines: as §1
Test [14] has as its system CP203. The description is as above. The conditions noted are these: P. falciparum in erythrocytes, SYBR Green DNA, 72 h; series mostly up to 28.7 µM. In a few lines:
as §1

Test [15] relates to CP211. The description is as above. The note with it: P. falciparum in erythrocytes, SYBR Green DNA, 72 h; series mostly up to 28.7 µM. In a few lines:
as §1

Test [16] has as its system CP215. The description is as above. The conditions noted are these: P. falciparum in erythrocytes, SYBR Green DNA, 72 h; series mostly up to 28.7 µM. In short, it runs like this: as §1
The subject of test [17] is CP217. Described as above. The conditions noted are these: P. falciparum in erythrocytes, SYBR Green DNA, 72 h; series mostly up to 28.7 µM. In short, it runs like this:
as §1

The subject of test [18] is CP237. Described as above. The conditions noted are these: P. falciparum in erythrocytes, SYBR Green DNA, 72 h; series mostly up to 28.7 µM. In short, it runs like this:
as §1

The subject of test [19] is CP238. The description is as above. The conditions noted are these: P. falciparum in erythrocytes, SYBR Green DNA, 72 h; series mostly up to 28.7 µM. In a few lines: as §1
A short description of test [20]: qHTS drug screen for cell cycle checkpoint inhibitors in PARPi-resistant BRCA-mutant ovarian cancer cell lines. (AID 1963452; calls by dose curve). The conditions noted are these: PEO1/OlaR viability, CellTiter-Glo luminescence, 96 h; for Z-AUC: stronger effect = lower value. In a few lines:
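PEO1, PEO4 and PEO1/OlaR ovarian cancer cells, 600 per well, exposed 96 h at 37C to a dilution series. Viability read by CellTiter-Glo luminescence, normalized to DMSO and empty wells; activity summarized as Z-AUC.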

Where [21] appears, read: measured here: PEO1 parental Z-AUC.

Inconclusive results are not listed. Active and inactive are the calls of the source. Unless noted, the call rests on the fitted dose curve; in most records, active means well fitted inhibition curve with a large enough effect; inconclusive means small, poorly fitted or top-dose-only effect; inactive means flat fitted curve, though single readings scatter.
Potency means the concentration at half of the fitted maximal effect.

For `Nc1nc(-c2ccccc2)c(Br)c(=O)[nH]1`, the activity, negative = inhibition in [1] (parasite line A) is -7.1% (inactive); in test [1] (parasite line B) it was 1.53% (inactive). Moreover, the Potency entry in test [2], in test [3], in test [4], in test [5], in [6] and in [7] was “inactive” in each case. Besides, the Potency entry in test [8], in test [9], in test [10], in test [11], in [12] and in [13] was “inactive” in each case. For the same compound, the Potency result in [14], in test [15], in test [16], in test [17], in test [18] and in test [19] was “inactive” in each case.

For the compound `Nc1nc(Cl)nc2c1ncn2[C@@H]1O[C@H](CO)[C@@H](O)[C@@H]1F`, the Potency in test [20] is 97.7 nM (active). In addition, the values for the Z-AUC in [20] (setting [21]) and in test [20] (measured here: PEO4 Z-AUC) were -1.93 and -1.97, respectively.

For `COc1cc([C@H]2Oc3cc([C@H]4Oc5cc(O)cc(O)c5C(=O)[C@@H]4O)ccc3O[C@@H]2CO)ccc1O`, the Z-AUC in test [20] is 1.43 (inactive); in test [20] (setting [21]), 1.29; in [20] (measured here: PEO4 Z-AUC), 0.956. Moreover, the activity, negative = inhibition in test [1] (parasite line A) was -10.1% (inactive); in [1] (parasite line B) it was -14.4% (inactive). Moreover, the Potency result in test [2], in test [4], in test [6], in test [7], in test [8] and in test [9] was “inactive” in each case. Besides, the Potency entry in test [10], in test [11], in [13], in test [14], in test [15] and in [16] was “inactive” throughout. The Potency result in test [17], in [18] and in test [19] was “inactive” throughout. Also, the Potency in test [3] was 11200 nM (active).

For `O[C@@H](c1cc(C(F)(F)F)nc2c(C(F)(F)F)cccc12)[C@H]1CCCCN1`, the Potency in [1] (parasite line A) was 31.6 nM (active); in test [1] (parasite line B), 12.6 nM (active); in test [2] it was 35.5 nM (active); in test [3], 7.9 nM (active); in test [4], 11.2 nM (active); in test [5], 20 nM (active). Further, the Potency in [6] was 28.2 nM (active); in test [7] it was 28.2 nM (active); in test [8] it was 70.8 nM (active); in test [9], 79.4 nM (active); in [10] it was 50.1 nM (active); in test [11] it was 120 nM (active). The Potency in test [12] was 213 nM (active); in test [13], 379 nM (active); in [14], 84.9 nM (active); in test [15], 213 nM (active); in [16] it was 95.3 nM (active); in test [17] it was 39.8 nM (active). The Potency was 25.1 nM (active) in [18] and 44.7 nM (active) in [19].

For `O=C1[C@H](CC[C@H](O)c2ccc(F)cc2)[C@@H](c2ccc(O)cc2)N1c1ccc(F)cc1`, the values for the Z-AUC in test [20], in test [20] (setting [21]) and in [20] (measured here: PEO4 Z-AUC) were 1.11 (inactive), 1.08 and 1.08, respectively.

For the compound `CCc1oc2ccccc2c1C(=O)c1cc(I)c(O)c(I)c1`, the figures for the activity, negative = inhibition in test [1] (parasite line A) and in test [1] (parasite line B) were -1.64% (inactive) and -5.21% (inactive), respectively. Besides, the Potency result in test [2], in test [3], in test [4], in [5], in test [6] and in test [7] was “inactive” in each case. The Potency entry in test [8], in test [9], in test [10], in test [11], in test [12] and in [13] was “inactive” each time. Moreover, the Potency entry in test [14], in [15], in [16], in [17], in [18] and in test [19] was “inactive” each time.

Turning to `O=C(O)Cc1csc(-c2ccc(Cl)cc2)n1`, the activity, negative = inhibition in test [1] (parasite line A) was 1.5% (inactive); in test [1] (parasite line B), 8.07% (inactive). Besides, the Potency entry in test [2], in [3], in test [4], in [5], in [6] and in [7] was “inactive” each time. Moreover, the Potency result in [8], in test [9], in test [10], in test [11], in [12] and in test [13] was “inactive” throughout. Besides, the Potency result in [14], in test [15], in test [16], in test [17], in test [18] and in test [19] was “inactive” throughout.

These data come from PubChem BioAssay (NCATS).
